Source: PubChem BioAssay
The list is not random: actives were taken first. Their share in the collection is about 2.3%.
CHRM1 PAM: positive allosteric modulators of human M1 muscarinic receptor; actives 0.088% (n = 360,000); AID 588819; activation, % at 3 µM; CHO-K1 hM1, Fluo-8 calcium fluorescence, ACh EC20; 0% = ACh EC20, 100% = maximal ACh; in the data active = activation above about 19%, passing the limit was not always enough
Target sequence (P11229 whole entry, looked up): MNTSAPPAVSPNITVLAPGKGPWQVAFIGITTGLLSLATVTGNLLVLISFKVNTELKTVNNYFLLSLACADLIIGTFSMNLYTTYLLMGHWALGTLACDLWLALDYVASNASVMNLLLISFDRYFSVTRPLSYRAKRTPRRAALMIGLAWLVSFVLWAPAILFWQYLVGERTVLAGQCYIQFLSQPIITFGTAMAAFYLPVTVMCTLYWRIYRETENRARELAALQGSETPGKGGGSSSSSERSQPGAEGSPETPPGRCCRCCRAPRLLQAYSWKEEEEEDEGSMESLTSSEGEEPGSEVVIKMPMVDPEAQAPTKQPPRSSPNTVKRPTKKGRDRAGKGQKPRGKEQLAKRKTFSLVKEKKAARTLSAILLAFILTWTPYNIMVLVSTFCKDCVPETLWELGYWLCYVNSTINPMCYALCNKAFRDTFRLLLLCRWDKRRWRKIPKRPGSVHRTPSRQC
CHO-K1 Ca PAM: counter-screen for M1 PAMs: effect in parental CHO-K1 cells; ATP EC20, Fluo-8 calcium fluorescence; 0% at ATP EC20, 100% at ATP max; activation, % at 3 µM; actives 0.02% (n = 360,000);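 active = activation above the run cutoff, the mean activation of all test compounds plus 3 SD, cut at about 40% in these data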;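 also: peak over basal fluorescence ratio in a 140 s read after ATP addition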
CHO-K1 Ca antag: nonselective inhibitor or artifact in parental CHO-K1 cells | actives 0.6% (n = 360,000) | ATP-induced calcium, Fluo-8 fluorescence | inhibition, % at 3 µM;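 active = inhibition above a per-plate cutoff, the plate's mean sample inhibition plus 3 SD, cut at about 24% in these data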;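 also: 0% = DMSO plus EC80 ATP and 100% = DMSO alone without ATP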
CHO-K1 Ca ag: counter-screen for M1 agonists: effect in parental CHO-K1 cells; Fluo-8 calcium fluorescence; scaled to maximal ATP response, vehicle zero; AID 602248; actives 0.48% (n = 360,000); activation, % at 3 µM; in the data active = activation above about 15%;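 also: untransfected CHO-K1 host cells lacking M1 receptor as counterscreen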
M1 ag: human M1 muscarinic receptor agonism | actives 0.33% (n = 360,000) | activation, % at 3 µM | CHO-K1 hM1, Fluo-8 calcium fluorescence, agonist mode; 0% DMSO, 100% acetylcholine EC100;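 active = activation above the run's mean compound activation plus 3 SD, cut at about 16% in these data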;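 also: peak over basal fluorescence ratio within a 140 s kinetic read after compound addition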
CHRM1 antagonist: human CHRM1 antagonism. P11229. CHO-K1 hM1, Fluo-8 calcium fluorescence, ACh EC80 antagonist. inhibition, % at 3 µM. actives 1.3% (n = 360,000). AID 588852;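 active = percent inhibition above its own plate's cutoff, namely the mean of that plate's compound wells plus 3 SD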;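 also: peak over basal fluorescence ratio during 140 s after agonist addition; 0% = ACh EC80 plus DMSO and 100% = DMSO alone without agonist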
An asterisk follows results filed as active.

SMILES	CHRM1 PAM	CHO-K1 Ca PAM	CHO-K1 Ca antag	CHO-K1 Ca ag	M1 ag	CHRM1 antagonist
Cc1cc(/C=C2\NC(=S)N(C)C2=O)ccc1N1CCCC1	-30	-18	60*	76*	55*	59*
Cc1cc(Br)ccc1OCCOCCN1CCCC1	-8	1	1	1	-8	-4
COc1ccc(CC(=O)Nc2cccc(-c3nnc(-c4cccc(C)c4)o3)c2)cc1OC	-15	4	5	7	5	38*
CC(=O)c1cccc(CN(C)CC2CCCN(CCc3ccccc3C)C2)c1 (centres undefined)	-27	3	3	0	-9	100*
CC(Sc1ccccc1)C(=O)N1CCN(S(=O)(=O)c2cccc(Br)c2)CC1 (centres undefined)	5	-4	-3	0	3	-7
O=C(NC(=S)NNC(=O)c1ccccc1O)c1ccccc1	-7	20	-15	10	24*	1
COc1ccc(-c2csc(N(CCCN(C)C)C(=O)c3ccccc3Cl)n2)cc1	-28	11	-16	3	-9	53*
COc1c(OC(C)=O)c(=O)n2c3ccccc3c3ccnc1c32	-5	-8	3	0	-6	1
c1ccc(Cc2noc(CN3CCCN(C4Cc5ccccc5C4)CC3)n2)cc1	-24	9	-4	4	-6	100*
Cc1cc(C)n2nc(SC(C)C(=O)Nc3ccccc3F)nc2n1 (centres undefined)	15	15	-15	2	1	-14
COc1ccc(NC(=O)c2cc(-c3ccc(F)cc3OC(C)C)n[nH]2)cn1	-5	20	5	5	-4	8
COc1ccc(CCNS(=O)(=O)c2ccc3c(c2)CCN3C(=O)CCC(=O)O)cc1OC	7	12	5	19*	-5	-2
C[C@H]1CN([C@@H](C)CO)S(=O)(=O)c2ccc(-c3ccc(C#N)cc3)cc2O[C@H]1CN(C)C(=O)CN(C)C	7	12	5	1	-8	-7
Cc1ccccc1C1CC(=O)Oc2cc(O)ccc21 (centres undefined)	13	-15	11	0	2	-16
Cc1ccc(C(C)C)c(OCC(O)CN(C)Cc2ccccc2)c1 (centres undefined)	-9	19	5	7	-2	12
CSc1ccc(CNc2ncc(-c3cccc([N+](=O)[O-])c3)n2C)cc1	-30	-19	18	0	-9	65*
O=C(CCCn1c(SCC(=O)NC2CCCCC2)nc2ccccc2c1=O)NCC1CCCO1 (centres undefined)	5	5	6	0	-2	-9
CCOC(=O)c1c(-c2cccc([N+](=O)[O-])c2)cn2ccccc12	-8	15	-7	1	-6	16
CCCCOc1ccc(Br)cc1/C(C)=N/NC1=NCCN1	-22	8	2	1	-4	73*
O=C(Nc1ccc(F)cc1)Nc1cnccn1	5	13	-9	2	0	-7
CCN1CCN(c2ncnc3sc(C)c(-c4ccccc4)c23)CC1	-16	-22	-13	2	-11	29*
NNC(=O)c1nnn(-c2nonc2N)c1-c1cccs1	22*	9	-20	1	2	-29
O=C(CCC1CCCC1)NCc1cccs1	-4	-3	2	0	-5	4
CCOC(=O)/C(=C\C=C1/Sc2cc(OCC)c(OCC)cc2N1CC)C(C)=O	-15	-2	18	38*	44*	24
CC1CC2CCCC(O)=C2C(=O)O1 (centres undefined)	2	15	2	1	-2	-3
SMILES	CHRM1 PAM	CHO-K1 Ca PAM	CHO-K1 Ca antag	CHO-K1 Ca ag	M1 ag	CHRM1 antagonist
c1ccc(COc2ccc(Nc3ncnc4nc[nH]c34)cc2)cc1	1	0	24*	1	10	-3
NC(=O)c1c(-c2ccc(Cl)cc2Cl)csc1NC(=O)Cc1ccccc1	-25	9	22	11	-7	44*
S=C(Nc1ccc(Cl)c(Cl)c1)NC1CCCCC1	-29	2	13	23*	-4	44*
CCOC(=O)c1cnc2ccc(OCC)cc2c1N1CCN(C)CC1	2	21	-14	1	-3	-1
CCCCCC(=O)N1C[C@@H](O)[C@H](n2cc(COC(=O)c3ccccc3)nn2)C[C@@H]1c1ccccc1	7	28	-16	2	-4	-12
O=C(c1cc2cc(Br)ccc2o1)N1CCN(c2ccccc2)CC1	-2	7	-3	0	-3	1
CCC(C)N(CCNC(=O)CC1Oc2ccccc2NC1=O)C1CCCCC1 (centres undefined)	-33	14	-6	0	-13	90*
C=CCN1C(=O)C(CC(=O)O)S/C1=N/N=C/c1ccc(N(CC)CC)cc1 (centres undefined)	15	-4	-16	0	-4	-15
Cc1cccc(NC(=O)CSCC(=O)Nc2cc(Cl)ccc2N2CCOCC2)c1	7	-16	7	0	-3	-9
O=c1ccc(-c2ccc(S(=O)(=O)NCC3CCN(Cc4ccccc4F)CC3)s2)n[nH]1	-24	-20	-2	0	-4	93*
CC[C@@]1(C(=O)OC)N[C@H](CN(C)C(=O)Nc2ccc(C(F)(F)F)cc2)[C@@H]2C(=O)N(C)C(=O)[C@@H]21	4	0	3	0	0	-6
CC(C)CNC(=O)C(=O)NCC1OCCCN1S(=O)(=O)c1cccs1 (centres undefined)	10	16	-6	1	-1	-10
CC1CCN(C(=O)Cn2nnc(-c3ccc([N+](=O)[O-])cc3)n2)CC1	3	13	-11	2	-7	-9
O=C(NCc1ccco1)C(=O)NCC1OCCN1S(=O)(=O)c1cc(F)ccc1F (centres undefined)	1	0	-11	1	16*	-2
CCOC(=O)C1CCCN(C(c2ccccn2)c2c(C)[nH]c3ccccc23)C1 (centres undefined)	-1	20	5	9	28*	-3
O=C(NCC1CCCO1)Nc1cc(Cl)cc(Cl)c1 (centres undefined)	6	-7	25*	1	1	6
CCN(CC)c1ccc(/C=C(/C#N)C(=O)NCc2ccccc2)o1	-2	2	12	27*	16*	9
Fc1ccc(-c2cn(-c3ccccc3)c3[n+]2CCS3)cc1	-12	13	-7	0	-7	11
COC(=O)CCC(=O)N(C)CC1CCCN(CCc2cccc(C(F)(F)F)c2)C1 (centres undefined)	-25	5	-2	0	-11	44*
